Source: PubChem BioAssay (Sanford-Burnham Center for Chemical Genomics)
tim23-1 inh – growth inhibitors of tim23-1 mutant yeast, primary screen, luminescence, uHTS. S. cerevisiae tim23-1 growth, BacTiter-Glo luminescence, 24 h. inhibition, % at 20 µM. hit rate 1.3% among 330,000;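 active = growth inhibition of the mutant yeast at or above 50%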;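 note: temperature-sensitive mutant grown at 25 °C; plate controls were DMSO-treated mutant yeast for no effect and medium wells lacking yeast for full effect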
TIM10 inh – growth inhibitors of isogenic TIM10 control yeast, primary screen, counter-screen for tim10-1 yeast inhibitor project, luminescence, uHTS. AID 463195, 2010. inhibition, % at 10 µM. hit rate 1.4% among 330,000. S. cerevisiae TIM10 strain growth, BacTiter-Glo luminescence, 24 h;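 active = inhibition of 40% or more at the single tested concentration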;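 note: wild-type TIM10 isogenic control strain grown at permissive 25 °C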
NALP1 inh – NALP1 inflammasome inhibitors in reconstituted yeast, colorimetric, S. cerevisiae, triplicate retest; hit rate 0.61% among 280,000; inhibition, % at 10 µM; AID 2071, 2009; S. cerevisiae NALP1/ASC/caspase-1 growth, X-gal OD620, 72 h; in the data active = inhibition mostly above about 24%, no sharp cut-off; inactive = mostly below about 32%
tim10-1 inh – growth inhibitors of tim10-1 mutant yeast, primary screen, luminescence, uHTS; S. cerevisiae tim10-1 ts strain growth, BacTiter-Glo, 24 h; inhibition, % at 20 µM; hit rate 2.2% among 330,000; AID 463190, 2010;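 active = inhibition of at least 40%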;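 note: mutant grown at 25 °C; 0% = DMSO wells with yeast and 100% = wells holding no yeast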
NALP3 yeast inh – NALP3 inflammasome inhibitors in reconstituted yeast, primary screen, luminescence, uHTS | hit rate 0.39% among 330,000 | Yeast reconstituted NLRP3/ASC/caspase-1, beta-gal luminescence, 24 h | inhibition, % at 10 µM;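 active = inhibition of 50% or more; inactive = inhibition below 50%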;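 note: plate controls were induced DMSO wells for no effect and uninduced yeast grown without galactose for full effect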
tim10-1 confirm – growth inhibitors of tim10-1 mutant yeast, confirmation, single concentration, luminescence, S. cerevisiae; shares compounds with tim10-1 inh; S. cerevisiae tim10-1 ts strain growth, BacTiter-Glo, 24 h; inhibition, % at 20 µM; hit rate 56% among 7,400;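 active = inhibition of yeast growth at or above a set limit in either of two repeat tests at 20 µM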;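 note: tim10-1 mutant grown at permissive 25 °C to find synthetic lethal compounds; 0% = DMSO yeast wells and 100% = medium wells without yeast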
tim10 confirm – growth inhibitors of wild-type TIM10 yeast, confirmation, counter-screen for tim10-1 synthetic lethality project, single concentration, luminescence, S. cerevisiae | hit rate 63% among 4,600 | inhibition, % at 10 µM | shares compounds with TIM10 inh | S. cerevisiae tim10 strain growth, BacTiter-Glo luminescence, 24 h;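 active = inhibition of yeast growth at or above a set limit in either of two replicates at 10 µM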;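 note: this counterscreen used the strain with wild-type TIM10; 0% = yeast with DMSO and 100% = medium wells lacking yeast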
tim23-1 confirm – tim23-1 mutant yeast growth inhibitors, confirmation, luminescence, single concentration | AID 463218, 2010 | hit rate 83% among 4,400 | S. cerevisiae tim23-1 growth, BacTiter-Glo luminescence, 24 h | inhibition, % at 20 µM | shares compounds with tim23-1 inh;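 active = inhibition above about 39% in either of two replicate wells at 20 µM, limit read from the data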;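 note: temperature-sensitive tim23-1 mutant grown at 25 °C; 0% = DMSO wells with yeast and 100% = medium wells without yeast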
Active calls of the source: *; nt = no result shown. Shown are actives, neighbours in structure and some others; about 4% of the full set was active somewhere.

SMILES	tim23-1 inh	TIM10 inh	NALP1 inh	tim10-1 inh	NALP3 yeast inh	tim10-1 confirm	tim23-1 confirm	others
CCCn1c(/C=C/c2ccco2)nc2ccccc21	9	17	36	19	-14	nt	nt
COc1ccc(/C(N)=N/OC(=O)c2cccc([N+](=O)[O-])c2)cc1	66*	32	-15	42*	7	54*	74*
O=C(Nc1ccc(Cl)c(Cl)c1)N1N=CCC1c1ccccc1 (stereo not given)	52*	33	2	56*	8	46*	57*
Cc1nc(Oc2ccc(S(=O)(=O)N3CCOCC3)cc2Cl)c2c3c(sc2n1)CCCC3	27	26	29	26	26	nt	nt
O=C(NC1CCN(C(=S)Nc2ccccc2)CC1)C1CCCCC1	3	-28	23	-3	24	nt	nt
COc1ccc(C2CC2/C(C)=N/OC(=O)c2cccs2)cc1 (stereo not given)	78*	65*	10	66*	30	45*	81*	tim10 confirm=86*
CCC(C)C(NC(C)=O)C(=O)NC(=O)NC(c1ccccc1)c1ccccc1 (stereo not given)	13	8	4	15	7	nt	nt
CCOC(=O)CC1=NN(c2ccccc2)C(=O)/C1=C\c1ccc(N(C)C)cc1	51*	51*	15	43*	18	43*	53*	tim10 confirm=53*
Cc1[nH]n(-c2ccccc2)c(=O)c1C(C[N+](=O)[O-])c1ccccc1Cl (stereo not given)	74*	44*	22	61*	27	59*	75*	tim10 confirm=56*
CCOC(=O)N1CCN(c2ncnc3scc(-c4ccc(Cl)cc4)c23)CC1	57*	32	-11	46*	17	40*	44*
COc1cc2c(cc1OC)/C(=C/c1ccc(Cl)cc1)C(=O)OC2	55*	2	35	41*	18	12	47*
CCOC(=O)C1CCN(S(=O)(=O)c2cc(Br)cc3c2N(C(=O)C2CC2)CC3)CC1	33	33	37	34	8	nt	nt
N#C/C(N=Nc1ccccc1O)=N\Nc1ccccc1O	82*	13	nt	65*	28	60*	66*
CC1CC(C)CN(S(=O)(=O)c2cc3c(cc2Cl)NC(=O)CO3)C1 (stereo not given)	-7	5	22	4	-7	nt	nt
Cc1nc(NCc2ccccn2)c2ccccc2n1	3	-14	1	-15	4	nt	nt
O=C(N/N=C/C=C/c1ccco1)c1cnccn1	-6	6	24	-18	28	nt	nt
CC1CCN(C(=O)CSCC(=O)Nc2nc(-c3cccs3)cs2)CC1	54*	31	-75	43*	25	27	49*
CCCN(CC(=O)Nc1ccccc1C)C(=O)COc1ccc2c(c1)CCC2	-3	2	15	5	10	nt	nt
O=C(Nc1c(C(=O)Nc2cccc(F)c2)oc2ccccc12)c1ccc2c(c1)OCO2	-3	-32	18	12	10	nt	nt
CCSc1nnc(-c2ccc(C)cc2)c2ccccc12	64*	44*	45	55*	35	49*	70*	tim10 confirm=9
S=C(NCc1ccccc1)Nc1ccc(Cl)cc1	20	27	-8	36	33	nt	nt
Cc1csc2nc(O)c(C(=O)NC3CCCCC3)c(=O)n12	74*	14	nt	40*	30	10	56*
Cc1cccc(C(=O)O/N=C(\N)Cc2ccc([N+](=O)[O-])cc2)c1	81*	87*	20	40*	22	58*	91*	tim10 confirm=91*
Cc1cc(N2CCCC2)ccc1NC(=O)CN1C(=O)NC2(CCCCC2)C1=O	-3	-14	nt	-13	13	nt	nt
C=C(C)Cn1cnc2cc(C)c(C)cc21	-1	5	-1	16	16	nt	nt
SMILES	tim23-1 inh	TIM10 inh	NALP1 inh	tim10-1 inh	NALP3 yeast inh	tim10-1 confirm	tim23-1 confirm	others
COc1ccc(CNc2nc(Cl)c(C#N)s2)cc1	35	18	9	39	24	nt	nt
N/C(=N\OC(=O)c1cc(-c2ccccc2)nc2ccccc12)c1ccc(Cl)cc1	70*	89*	-6	59*	-14	44*	42*	tim10 confirm=87*
CCOc1ccccc1NC(=O)Nc1ccon1	-1	-16	31	-12	14	nt	nt
C/C=C\C=C\C(=O)Nc1cccc(C2=NOC3(C2)C[C@@H](C(N)=O)N(C(=O)C(c2ccccc2)c2ccccc2)C3)c1 (stereo not given in full)	18	6	5	13	12	nt	nt
CCOC(=O)CSC1=NC(=O)/C(=C/c2ccc(OC)cc2)S1	90*	59*	32	40*	21	70*	39*	tim10 confirm=-6
O=Nc1c(-c2cccc([N+](=O)[O-])c2)nc2ncccn12	89*	84*	10	91*	20	91*	73*	tim10 confirm=98*
S=c1sc2c(N3CCN(Cc4ccccc4)CC3)ncnc2n1-c1ccccc1	12	17	5	25	1	nt	nt
CC1CC(C)CN(c2ccc(C(=O)NCc3ccc4c(c3)OCO4)cc2[N+](=O)[O-])C1 (stereo not given)	12	1	12	7	16	nt	nt
COc1ccccc1C/C(N)=N/OC(=O)COc1cc(C)cc(C)c1C	78*	73*	6	65*	-3	70*	81*	tim10 confirm=68*
O=C(Nc1ccc2oc(-c3cccc(F)c3)nc2c1)c1ccccc1F	31	22	-10	-6	-1	nt	nt
COc1ccc(N2C(=O)CC(N3CCC(O)(c4ccc(Br)cc4)CC3)C2=O)cc1 (stereo not given)	5	-4	23	25	12	nt	nt
O=[N+]([O-])c1ccc(NC(=S)NCCc2ccccc2)cc1	52*	59*	34	67*	35	57*	69*	tim10 confirm=52*
O=C(ON=C1CCN(c2ccc([N+](=O)[O-])cc2)CC1)c1ccccc1	64*	52*	-20	47*	14	24	60*	tim10 confirm=60*
CN(CCCC1CCCC1)C(=O)CC1C(=O)NCCN1Cc1cccc(F)c1F (stereo not given)	3	9	3	8	0	nt	nt
COc1ccccc1NC(=O)Nc1ccc(-n2ccc(C(F)(F)F)n2)cc1	64*	30	4	54*	16	50*	60*
Oc1c(C=Nc2cccnc2)sc2ccccc12	-1	21	20	4	20	nt	nt
OCC1(Cc2ccccc2)CCN(Cc2cnc(-c3cccc4ccccc34)nc2)CC1	-57	-22	10	-76	21	nt	nt
